Screens from PubChem BioAssay.
SENP6 inh – blocks the human protease SENP6. Recombinant SENP6 catalytic domain, aminoluciferin luminescence. inhibition, % at 10 µM. hit rate 1.8% among 330,000. AID 2599;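 active = inhibition above about 50% at the single tested dose, limit read from the data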;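 also: plate controls were DMSO wells with enzyme for no effect and DMSO wells lacking enzyme for full effect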
PPC-1+TRAIL kill – PPC-1 cancer cell killing with TRAIL present; cell killing (% activity), % at 4 µM or 5 µM; hit rate 0.41% among 220,000; PPC-1 cells + TRAIL, ATPLite viability luminescence;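 active = cell killing above 50% in the first pass at 4 µM, then a duplicate retest at 5 µM averaging 50% or more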;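 also: plate controls were cells with TRAIL plus DMSO for no effect and medium-only wells lacking cells for full effect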
SENP7 block – blocks the human protease SENP7; Q9BQF6; inhibition, % at 5 µM; AID 434973; hit rate 1.5% among 330,000; recombinant SENP7, Z-RLRGG-aminoluciferin luminescence, 40 min;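 active = inhibition above about 50% at the single test dose, limit read from the data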;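 also: plate controls were DMSO with enzyme for no effect and no enzyme buffer wells for full effect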
Target sequence (Q9BQF6 706-1050 limits assumed): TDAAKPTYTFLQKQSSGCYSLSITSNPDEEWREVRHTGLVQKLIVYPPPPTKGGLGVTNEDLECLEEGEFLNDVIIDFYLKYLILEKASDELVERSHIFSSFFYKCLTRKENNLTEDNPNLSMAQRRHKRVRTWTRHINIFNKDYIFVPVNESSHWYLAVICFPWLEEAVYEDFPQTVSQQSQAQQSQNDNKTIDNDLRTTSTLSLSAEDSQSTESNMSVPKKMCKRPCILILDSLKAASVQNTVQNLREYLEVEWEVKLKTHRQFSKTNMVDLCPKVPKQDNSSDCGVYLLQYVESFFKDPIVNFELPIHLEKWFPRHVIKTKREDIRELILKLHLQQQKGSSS
SENP8 block-1 – blocks the human protease SENP8 | purified SENP8, Z-RLRGG-aminoluciferin cleavage, luminescence | AID 2540 | hit rate 1.2% among 330,000 | Q96LD8 | inhibition, % at 10 µM; in the data active = inhibition above about 50%
SENP8 block-2 – blocks human SENP8 cleavage of Nedd8 substrate | Q96LD8 | recombinant SENP8, Nedd8 substrate fluorescence | inhibition, % at 20 µM | hit rate 0.64% among 360,000 | AID 602440; in the data active = inhibition mostly above about 40%, no sharp cut-off; inactive = mostly below about 27%
TRAIL sens C8 – caspase-8 TRAIL sensitization; NB7+C8 cells + TRAIL, ATPlite viability luminescence; inhibition (viability loss, TRAIL sensitization), % at 10 µM; hit rate 1% among 360,000; AID 624354;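 active = compounds causing at least 50% loss of cell viability in the single-dose screen, relative to plate controls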
SENP8 conf – human SENP8 inhibition, confirmed. shares compounds with SENP7 block. Recombinant SENP8, Z-RLRGG-aminoluciferin luminescence, 60 min. inhibition, % at 12.5 µM. hit rate 40% among 6,200. AID 488912;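 active = mean inhibition across replicates above about 50%, limit read from the data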
SENP6 conf – human SENP6 inhibition, confirmed. shares compounds with SENP7 block. recombinant SENP6, Z-RLRGG-aminoluciferin luminescence. inhibition, % at 12.5 µM. hit rate 58% among 6,200
SENP7 conf – confirmation of human SENP7 protease inhibitors. recombinant SENP7, Z-RLRGG-aminoluciferin luminescence, 40 min. inhibition, % at 12.5 µM. AID 488917. shares compounds with SENP7 block. hit rate 69% among 6,200
Casp3 select – inhibits human caspase-3 in SENP selectivity test. shares compounds with SENP7 block. purified caspase-3, Z-DEVD-aminoluciferin luminescence, 60 min. inhibition, % at 12.5 µM. hit rate 60% among 6,200. AID 488918;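 active = mean inhibition above about 50%, limit read from the data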;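 also: plate controls were enzyme with DMSO for no effect and wells without caspase-3 for full effect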
Target sequence (P42574 28-227 limits assumed): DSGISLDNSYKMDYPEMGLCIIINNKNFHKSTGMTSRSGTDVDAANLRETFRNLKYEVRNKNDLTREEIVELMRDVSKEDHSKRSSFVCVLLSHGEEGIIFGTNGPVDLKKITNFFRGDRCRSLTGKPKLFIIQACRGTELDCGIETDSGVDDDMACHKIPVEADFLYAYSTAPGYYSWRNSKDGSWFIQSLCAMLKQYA
SENP luc ctr – interferes with luciferase luminescence in SENP counter-screen. shares compounds with SENP7 block. Pre-incubated SENP8/Z-RLRGG-aminoluciferin, luciferase luminescence interference. inhibition, % at 12.5 µM. hit rate 39% among 6,200. AID 488919;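 active = mean inhibition above about 50% when retested at one dose, limit read from the data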;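 also: plate controls were DMSO wells with completed reaction for no effect and substrate without enzyme for full effect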
* marks the source's active call; other numbers are inactive results; i = inactive; · = no result given. A selection: hits, their analogues and other compounds. The true share with any hit is near 3%.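 The calls were made as follows, unless noted: active = mean inhibition above about 50% in the one-dose retest (limit read from the data); inactive = the rest.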

SMILES	SENP6 inh	PPC-1+TRAIL kill	SENP7 block	SENP8 block-1	SENP8 block-2	TRAIL sens C8	SENP8 conf	SENP6 conf	SENP7 conf	Casp3 select	SENP luc ctr
COC(=O)c1[nH]c2cccc(Cl)c2c1NC(=O)CN1CCN(CCO)CC1	13.5	4.0	100.9*	0.7	-16.6	11.8	11.2	9.9	0.2	-3.7	-3.2
O=C1c2ccc(Oc3cccc([N+](=O)[O-])c3)cc2C(=O)N1c1ccccn1	-9.3	5.7	15.3	-6.9	6.8	-3.9	·	·	·	·	·
Cc1cc(C)nc(NC(=O)c2ccc3c(c2)OCO3)c1	70.8*	17.8	80.5*	58.7*	·	·	75.3*	74.5*	90.4*	87.6*	75.8*
CC12CCC(C(=O)Nc3ccccc3Cl)(C(Br)C1=O)C2(C)C (stereo not given)	5.1	29.6	6.7	4.3	7.1	6.0	·	·	·	·	·
O=C(Nc1sc2c(c1C(=O)O)CCCC2)c1cccs1	92.9*	-25.6	55.7*	84.7*	-42.0	8.2	3.4	89.6*	97.6*	85.8*	89.7*
Cc1csc(NC(=O)c2ccc3ccccc3n2)n1	82.6*	·	80.0*	75.3*	1.8	44.6	3.5	81.6*	94.7*	48.8	14.7
Cc1nn(-c2ccccc2Cl)c(Cl)c1/C=N/Nc1nc2ccccc2s1	33.7	46.5	81.5*	5.2	-45.3	55.6*	-9.3	-4.0	-6.6	-4.0	6.2
Cc1ccsc1/C=N/Nc1nc(=O)[nH]nc1C	91.0*	13.2	89.4*	80.1*	11.7	17.5	86.2*	87.4*	98.3*	95.8*	70.9*
Cc1ccc(C(=O)Nc2ncc(C)s2)o1	60.0*	18.1	66.6*	34.6	-1.1	13.4	61.6*	58.5*	87.2*	89.9*	66.8*
O=C(Nc1ccccn1)c1ccc(Cl)s1	60.3*	·	66.1*	25.9	5.5	-7.8	30.2	38.0	77.5*	74.3*	55.5*
O=C(Nc1ccc(C(=O)N2CCCCC2)cc1)Nc1cccc(Cl)c1	66.7*	·	72.8*	26.8	8.3	4.2	-7.3	-5.7	-4.1	28.6	4.4
Cc1ccc(S(=O)(=O)/N=C(/NNC(=O)c2cccc(Cl)c2)c2ccccc2)cc1	78.2*	·	68.2*	49.1	10.0	0.7	13.6	24.9	62.7*	42.7	45.3
O=C(Nc1ccc2c(c1)OCCO2)c1cccs1	76.4*	28.7	72.5*	46.3	28.2	46.0	51.4*	50.0*	84.7*	80.6*	68.3*
CCCCN(CC)c1nc(N)c2c(N)nc(OCC)cc2c1C#N	67.3*	14.1	23.8	66.4*	-275.5	25.4	-3.3	12.9	2.2	-5.6	-5.0
CC1CCCCC1NC(=O)COC(=O)COc1ccccc1Cl (stereo not given)	-8.5	19.2	3.6	1.4	4.7	-10.9	·	·	·	·	·
CCCN(c1ccc(OCC)cc1)S(=O)(=O)c1ccc2c(c1)NC(=O)CO2	-1.5	·	2.7	3.3	-0.1	-4.7	·	·	·	·	·
C[C@@H]1CN([C@H](C)CO)C(=O)CCCn2cc(nn2)CO[C@H]1CN(C)C(=O)c1ccccc1	·	·	·	·	18.7	-10.0	·	·	·	·	·
COc1ccc(C(=O)O/N=C(\N)c2ccc(OC)c(OC)c2)c(OC)c1	3.8	·	0.2	-8.1	30.2	17.4	·	·	·	·	·
N#CC1(c2ccc(NC(=O)c3ccccc3F)cc2)CCCC1	84.3*	37.3	76.5*	75.5*	16.9	44.4	79.5*	76.9*	93.0*	74.3*	63.6*
CCOC(=O)C1=C(Nc2ccc(OC)cc2)OCC1=O	-13.2	0.4	0.9	-3.6	16.1	9.2	·	·	·	·	·
CCOC(=O)c1c(CSC(=N)N)n(C)c2cc(Br)c(OC(C)=O)cc12	-6.2	1.2	-0.6	4.7	20.6	0.3	·	·	·	·	·
O=C(O)c1ccc(/C=C2/SC(=S)N(Cc3ccccc3)C2=O)cc1	·	·	·	·	17.1	-4.0	·	·	·	·	·
CCOc1ccc(C(=O)C(c2ccccc2)N2CCOCC2)cc1 (stereo not given)	-15.5	-3.9	-11.0	-9.7	18.8	-5.7	·	·	·	·	·
COc1cccc(NC(=O)Nc2ccc3nsnc3c2)c1	50.5*	6.8	-9.8	44.3	-123.1	20.3	56.7*	52.0*	76.8*	37.9	53.8*
CC(=O)N1N=C(c2cccc([N+](=O)[O-])c2)OC1c1ccc(Br)cc1 (stereo not given)	-12.7	-3.5	2.6	-7.8	16.8	9.3	·	·	·	·	·
SMILES	SENP6 inh	PPC-1+TRAIL kill	SENP7 block	SENP8 block-1	SENP8 block-2	TRAIL sens C8	SENP8 conf	SENP6 conf	SENP7 conf	Casp3 select	SENP luc ctr
O=C(Nc1ccc2c(c1)OCO2)c1cccs1	64.5*	13.1	47.9	16.0	0.1	22.4	49.4	42.5	72.1*	73.7*	55.4*
O=C(Nc1cccc(Cl)c1)Nc1ccccc1C(=O)O	99.3*	21.3	99.9*	96.6*	-217.3	22.3	98.3*	101.0*	104.0*	99.3*	99.6*
Cc1cc(C(=O)Nc2cccc(C(=O)O)c2)c(C)o1	89.8*	-23.7	83.8*	68.4*	13.4	0.0	-7.9	80.9*	97.8*	49.3	88.3*
Brc1ccc(-c2noc(C3CCCCC3)n2)cc1	-38.9	-5.8	16.5	10.8	-0.3	1.7	·	·	·	·	·
Oc1cccc(Nc2ncnc3c2oc2ccccc23)c1	70.2*	·	71.3*	62.5*	-222.3	15.2	64.4*	66.2*	92.5*	69.3*	80.1*
O=C1c2ccccc2C(Nc2ccc3c(c2)OCO3)N1Cc1ccc2c(c1)OCO2 (stereo not given)	-18.2	-0.5	2.9	4.5	9.6	-5.0	·	·	·	·	·
c1ccc(-c2ccc(-c3ccncn3)cc2)cc1	61.1*	·	84.5*	51.3*	-98.7	38.2	5.7	15.6	32.3	25.9	11.4
Brc1ccccc1-c1nnc(-c2cccnc2)o1	10.6	-4.9	4.7	-7.6	8.9	7.7	·	·	·	·	·
O=C(CCc1ccc(S(=O)(=O)NCc2ccccc2)cc1)NCC1CCCO1 (stereo not given)	-3.0	22.4	-14.2	-11.4	5.7	9.6	·	·	·	·	·
O=C(Nc1ccccc1)Nc1ccc(C(=O)N2CCCC2)cc1	96.8*	40.7	97.1*	93.6*	11.6	68.6*	96.5*	96.9*	101.7*	97.8*	74.0*
Cc1ccc(C)c(S(=O)(=O)/N=C2\C=C(NS(=O)(=O)c3ccccc3)C(=O)c3ccccc32)c1	55.1*	·	11.5	36.1	72.6*	3.8	2.2	29.3	-2.3	5.6	1.2
COc1ccc(N/C=C/C(=O)c2ccc(Cl)cc2)cc1	-5.8	21.1	43.4	-13.0	-11.5	43.1	·	·	·	·	·
